These results are taken from PubChem BioAssay.

Test [1] is described as follows: stimulators of nuclear beta-catenin in C2C12, primary screen, imaging, WNT3A-conditioned medium, mouse C2C12, NPC library (AID 1117326; in the data active = nuclear beta-catenin stimulation mostly above about 4.2%, no sharp cut-off; inactive = mostly below about 10%). Conditions: stronger effect = higher value.
The nature of test [2]: stimulators of insulin release from INS-1E, primary screen, cell-based, 5 mM glucose, NPC library (AID 1117329;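 active = compound raises insulin release from rat beta cells at 5 mM glucose, no numeric limit stated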). Conditions: rat INS-1E insulin secretion, at 10 µM, stronger effect = higher value.
Test [3] can be described thus: growth inhibition of GSK3B-pretreated HCT116 cells – cell-based, CellTiter-Glo, 0.2 to 20 µM (AID 1117336;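 active = compounds lowering colon cancer cell viability after pretreatment blocking the GSK3B kinase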). Conditions: HCT116 viability after GSK3B inhibitor, at 20 µM, stronger effect = higher value. Background: ATP-based viability assays read luminescence as a measure of living cells.
Test [4] in a line: inhibition of endothelial tube formation, primary screen, imaging, VEGF stimulated, CD31 staining, tube area, NPC library (AID 1117340;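 active = compound that reduces growth-factor-driven endothelial tube area in a mixed cell culture, no cutoff stated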). Conditions: VEGF-stimulated ADSC/ECFC co-culture, at 10 µM, stronger effect = higher value.
The nature of test [5]: glucagon-like peptide 1 release enhancers, primary assay, NCI-H716 cell line, NPC library (AID 1117341;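 active = compound raises GLP1 secretion from the human gut endocrine cells, with no numeric limit stated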). Conditions: NCI-H716 cells, at 10 µM, stronger effect = higher value.
Test [6] can be described thus: HCT116 colon cancer cell growth inhibition, primary screen, CellTiter-Glo luminescence, NPC library (AID 1117342;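 active = compounds that lower survival of HCT116 colon cancer cells in the luminescence readout, no numeric limit stated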). The note with it: at 20 µM (top of the series).
The nature of test [7]: CellTiter-Glo luminescent readout of SW480 viability loss, NPC library primary (AID 1117343;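 active = compounds that lower viability of the colon cancer cells in the luminescence readout, with no numeric limit stated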). The note with it: CellTiter-Glo luminescence; at 20 µM (top of the series) unless noted.
Test [8] in a line: decreased DLD-1 cellular survival, CellTiter-Glo luminescent readout, NPC compound collection, primary HTS (AID 1117346;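 active = compounds that lower survival of DLD-1 colon cancer cells in the luminescence readout, no cutoff given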). The note with it: DLD-1 viability, CellTiter-Glo luminescence; at 20 µM (top of the series).
The nature of test [9]: growth inhibition of DIPG glioma cells, dose response, cell-based, SU-DIPG-XVII, MIPE5.0, CellTiter-Glo, qHTS (AID 1347060). Conditions: SU-DIPG-XVII viability, CellTiter-Glo ATP luminescence.
Test [10] in a line: growth inhibition of DIPG glioma cells, dose response, cell-based, SU-DIPG-XIII, MIPE4.0, CellTiter-Glo, qHTS (AID 1347061; cut-off not given, nearly all actives have AC50 up to about 37 µM;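 also: cells exposed to compound for 48 hours before readout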). Conditions: SU-DIPG-XIII viability, CellTiter-Glo ATP luminescence.
Test [11] can be described thus: growth inhibition of DIPG glioma cells, dose response, cell-based, JHH-DIPG-1, MIPE4.0, CellTiter-Glo, qHTS (AID 1347062; cut-off not given, nearly all actives have AC50 up to about 27 µM). Conditions: JHH-DIPG-1 viability, CellTiter-Glo ATP luminescence.
A short description of test [12]: viability loss in pontine glioma line – cell-based, SU-DIPG-XXV, MIPE5.0, CellTiter-Glo, qHTS, dose response (AID 1347065).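 Also: cells exposed to compound for 48 hours before ATP readout.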 The note with it: CellTiter-Glo ATP luminescence.
Test [13] is described as follows: SU-DIPG-VI glioma cell viability, MIPE4.0 library, CellTiter-Glo luminescence, qHTS (AID 1347066; cut-off not given, nearly all actives have AC50 up to about 30 µM;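 also: cells exposed to compound for 48 hours before readout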). The note with it: CellTiter-Glo ATP luminescence.
The nature of test [14]: SU-DIPG-XXV glioma cell viability, MIPE5.0 library, qHTS (AID 1347068; cut-off not given, nearly all actives have IC50 up to about 30 µM).
Test [15] is described as follows: sensitizers of A549 cells to miR-34 induction, primary screen, imaging, A549 dox-inducible miR-34, nuclei and caspase counts (AID 1347080;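 active = compounds whose cell count with miR-34 switched on is under 0.7 times the count with it off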). Conditions: A549 miR-34 inducible, Hoechst nuclei count, 48 h.
The nature of test [16]: survival rescue of mitochondrial mutant cells in low glucose, primary screen, MELAS cybrids, Rieske KO mouse fibroblasts, CellTiter-Glo (AID 1508586;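 active = mean z-score across replicates of 1.96 or higher in either the MELAS or the Rieske mutant cell line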;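 also: z relative to plate mean and SD of compound and empty wells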).
For test [17], the system named is Aerobactin synthetase IucA (Klebsiella pneumoniae). Description: IucA aerobactin synthetase inhibitors, biochemical, Tocris library, absorbance (AID 1345561; call rule not given here;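 also: 100% = enzyme without compound and 0% = no enzyme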). Conditions: purified IucA enzyme assay, absorbance (OD) read-out; stronger effect = lower value;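 tested at 8 µM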.
Test [18] can be described thus: viability rescue of complex I mutant cybrids, primary screen, cell-based, galactose medium, ATP luminescence (AID 1645843;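 active = z-score of at least 1.8 in each of two replicates, scored against plate mean and spread of sample wells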;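 also: positive z means more ATP and so rescue of galactose-driven cybrid death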). Conditions: complex I mutant cybrid cells, 72 h, stronger effect = higher value.
[19] abbreviates: stronger effect = lower value, cell number ratio, induced over uninduced.
Setting [20] is: measured here: relative caspase fold change +Dox/-Dox.
Where [21] appears, read: measured here: total cells with miR-34 induction, stronger effect = lower value.
The mark [22] stands for this setting: measured here: total cells without miR-34 induction.

Results filed as inconclusive are left out. Active and inactive are the calls of the source. Unless noted, the limit is not given here; nearly all actives have AC50 up to about 26 µM.

Turning to `CCC(C)(Oc1ccc(C2(c3ccc(OC(C)(CC)C(=O)O)cc3)CCCCC2)cc1)C(=O)O` (configuration not stated), the nuclear beta-catenin stimulation in [1] (at 10 µM) is -1.5% (inactive); in test [1] (stimulation, at 2 µM), -1.3%. Also, the insulin secretion stimulation in test [2] is 1.2% (inactive). Also, in [3], the viability decrease was -30.5% (inactive). Further, in [4], the tube area decrease was 0.6% (inactive). The GLP1 secretion stimulation in [5] is 4.1% (inactive). In addition, the inhibition of viability in [6] is -3.43% (inactive). In addition, the viability decrease (inhibition) in [7] is 15.4% (inactive); in test [8], -14.6% (inactive). Moreover, the molecule was classed as inactive in test [9], in test [10], in test [11], in [12], in [13] and in [14]. Besides, the fold change was 0.893 (inactive) in test [15] (setting [19]) and 0.926 in test [15] (setting [20]). For the same molecule, the cell count came to 9130 in [15] (setting [21]) and 10200 in test [15] (setting [22]). Also, the z-score in test [16] (MELAS cybrid survival, CellTiter-Glo 48 h, stronger effect = higher value) was -0.322 (inactive); in test [16] (Rieske KO mouse fibroblast survival, CellTiter-Glo 72 h), 0.575.
On to `CCCCCCCCCCCCCCCC(=O)NCCO`, for which the nuclear beta-catenin stimulation in test [1] (at 10 µM) was 2.2% (inactive); in [1] (stimulation, at 2 µM), 8.9%. The insulin secretion stimulation in [2] was 4.7% (inactive). Besides, the viability decrease in test [3] was -7.4% (inactive). The tube area decrease in test [4] was -5.7% (inactive). Further, the GLP1 secretion stimulation in test [5] was -1.8% (inactive). For the same molecule, the inhibition of viability in test [6] was 1.3% (inactive). Also, the viability decrease (inhibition) in [7] was -42.2% (inactive); in [8] it was -11.2% (inactive). Further, the remaining activity (commonly the signal under treatment as a percentage of the control signal) in test [17] was 113% (inactive). Besides, in test [18], the z-score is 0.05 (inactive).
In the case of `Nc1ccn(C2CO[C@H](CO)O2)c(=O)n1` (some centres not stated), the nuclear beta-catenin stimulation in [1] (at 10 µM) was 1.3% (inactive); in test [1] (stimulation, at 2 µM) it was 0.3%. In addition, in [2], the insulin secretion stimulation is 2% (inactive). The viability decrease in [3] is -8.3% (inactive). In addition, in test [4], the tube area decrease was 7.2% (inactive). Also, in [5], the GLP1 secretion stimulation was 0.5% (inactive). Further, the inhibition of viability in test [6] is 4.2% (inactive). Further, the viability decrease (inhibition) in test [7] was -18.8% (inactive); in test [8], 3.7% (inactive). Also, the molecule was called inactive in [9], in test [10], in [11], in [12], in test [13] and in test [14].
Regarding `Cc1oc(=O)oc1CN1CCN(c2cc3c(cc2F)c(=O)c(C(=O)O)c2n3C(C)S2)CC1` (configuration not stated), the nuclear beta-catenin stimulation in [1] (at 10 µM) was 0.8% (inactive); in [1] (stimulation, at 2 µM), 1.4%. Also, the insulin secretion stimulation in [2] is 1.6% (inactive). Further, in test [3], the viability decrease is 35.8% (inactive). For the same molecule, the tube area decrease in [4] is 4.4% (inactive). Further, the GLP1 secretion stimulation in test [5] was 2.3% (inactive). In addition, the inhibition of viability in test [6] is 38.1% (inactive). For the same molecule, the viability decrease (inhibition) in [7] was 26.1% (inactive); in [8], 1.4% (inactive). Besides, the call in [9], in [10], in test [11], in test [12], in test [13] and in test [14] was inactive.
For the molecule `O=C1OC(OC(=O)c2cccnc2Nc2cccc(C(F)(F)F)c2)c2ccccc21` (configuration not stated), the nuclear beta-catenin stimulation was 21.1% (inactive) in test [1] (at 10 µM) and 11% in test [1] (stimulation, at 2 µM). The insulin secretion stimulation in test [2] is 2.7% (inactive). The viability decrease in [3] is 17.5% (inactive). Besides, the tube area decrease in [4] is 72.7% (active). Further, the GLP1 secretion stimulation in test [5] is 1.3% (inactive). Further, the inhibition of viability in test [6] is 10.2% (inactive). Further, the viability decrease (inhibition) in [7] was 115% (active); in test [8] it was 31.2% (inactive). Further, the remaining activity in [17] was 120% (inactive). Moreover, the fold change is 0.992 (inactive) in [15] (setting [19]) and 1.33 in test [15] (setting [20]). In addition, the cell count in test [15] (setting [21]) was found to be 7990; in test [15] (setting [22]), 8060. Moreover, the z-score in test [18] was -0.625 (inactive).
